In PubChem BioAssay AID588342 (National Center for Advancing Translational Sciences (NCATS), 2011) one finds Potency data, which are given here for 105 molecules.

Structures are written as SMILES. Among all 360,000 compounds or so, about 25,000 (6.9%) were called active. Where a call stands in place of a potency, no number is given. Roughly 9% stayed inconclusive and do not appear here. Calls come from the whole dose curve; as a rule, active = well fitted inhibition curve with a large enough effect; inconclusive = small, poorly fitted or top-dose-only effect; inactive = flat fitted curve, though single readings scatter. The sample as a whole holds a higher share of actives than the screen did.
Potency is the fitted concentration of half-maximal effect.

Chain of Luciferin 4-monooxygenase (Photinus pyralis) (P08659 whole entry, looked up): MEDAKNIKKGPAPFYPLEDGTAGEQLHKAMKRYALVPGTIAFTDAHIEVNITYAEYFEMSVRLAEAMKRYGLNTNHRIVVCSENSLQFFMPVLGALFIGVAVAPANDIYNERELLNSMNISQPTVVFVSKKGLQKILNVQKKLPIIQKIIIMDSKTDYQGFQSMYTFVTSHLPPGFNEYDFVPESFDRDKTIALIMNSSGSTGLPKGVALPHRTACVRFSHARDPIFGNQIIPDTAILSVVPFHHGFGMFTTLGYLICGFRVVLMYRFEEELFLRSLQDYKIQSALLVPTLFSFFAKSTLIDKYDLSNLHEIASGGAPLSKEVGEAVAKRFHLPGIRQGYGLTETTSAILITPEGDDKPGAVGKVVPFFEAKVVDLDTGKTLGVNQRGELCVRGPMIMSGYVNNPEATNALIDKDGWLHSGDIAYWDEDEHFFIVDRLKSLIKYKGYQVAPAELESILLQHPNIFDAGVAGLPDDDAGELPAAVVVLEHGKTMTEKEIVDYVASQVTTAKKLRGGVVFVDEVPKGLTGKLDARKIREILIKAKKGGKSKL

This assay addresses Luciferin 4-monooxygenase (Photinus pyralis) (UniProt P08659). The assay can be described thus: qHTS profiling assay for firefly luciferase inhibitor/activator using purifed enzyme and Km concentrations of substrates (counterscreen for miR-21 project). Note: nearly all actives have a fitted effect of over 55% in size. Particulars: purified FLuc, luminescence inhibition; series mostly up to 57.5 µM. An outline of the steps:
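Biochemical qHTS of compounds, final roughly 60 µM downward over six points, against 10 nM purified firefly luciferase using Km concentrations of substrates (10 uM D-luciferin, 10 uM ATP) in Tris acetate pH 7.5 buffer; luminescence output.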
With `CC(C)C(NC(=O)c1ccc(Cl)cc1)C(=O)O` (stereo not given), the Potency result was “inactive”. In the case of `CC(=O)N1CCCc2cc(S(=O)(=O)N3CCC(C(=O)NCc4ccc(F)cc4)CC3)ccc21`, the Potency entry is “inactive”.

As to `Cc1ccc(C)c(N2CCN(C(=O)Cc3c(C(=O)O)c(C)cn3C)CC2)c1`, the Potency result is “inactive”.

In the case of `CS(=O)(=O)c1ccc(C(=O)OCC(=O)NNC(=O)COc2ccc(Cl)cc2)cc1`, the Potency result is “inactive”. In the case of `Cc1cccc(S(=O)(=O)c2cn(Cc3ccccc3)c3cc(N4CCOCC4)c(F)cc3c2=O)c1`, the Potency result was “inactive”. As to `Cc1ccc(/C=C2\CCn3c2nc2cc(C(=O)O)ccc2c3=O)c(C)c1`, the Potency entry is “inactive”.

With `Cc1cccc(NC(=O)CSc2nc3c(c(=O)[nH]2)CCC3)c1C`, the Potency result is “inactive”. Regarding `Cc1sc2ncn(CC(=O)NCCCC(=O)N(C)Cc3ccccc3)c(=O)c2c1C`, the Potency result was “inactive”. Turning to `CCOc1ccc(Nc2nc3c(S(=O)(=O)c4cccc(Cl)c4)nnn3c3ccsc23)cc1`, the Potency result was “inactive”. `COc1ccc(-c2nc3ccccc3c(=O)n2CCc2ccc(O)cc2)cc1`: the Potency was 21.3 µM (active).

As to `COc1ccc(NC(=O)Cn2c(=O)cc(C)c3c(C)nn(-c4cccc(Cl)c4C)c32)cc1OC`, the Potency result is “inactive”. For `COc1ccc(CNc2nc(-c3ccc(Cl)cc3)cc(C(F)(F)F)n2)cc1`, the Potency result is “inactive”. Take `O=C(CSc1ncc(CO)n1Cc1ccc(F)cc1)NCc1ccco1`: the Potency result is “inactive”.

For `O=C1/C(=C/c2cccs2)SC(=S)N1C1CCS(=O)(=O)C1` (stereo not given), the Potency entry was “inactive”. Take `Cc1ccsc1/C=C1\SC(N2CCOCC2)=NC1=O`: the Potency is 10.7 µM (active). Turning to `COc1ccc(OC)c(-n2nnc(-c3nc(-c4cc(OC)c(OC)c(OC)c4)no3)c2C)c1`, the Potency entry was “inactive”. `COc1ccc(N2CCN(C(=O)c3ccc4c(Cl)c5c(nc4c3)CCCC5)CC2)cc1`: the Potency result is “inactive”. Consider `O=C(/C=C/c1ccco1)Nc1cccc(-c2nc3ccccc3[nH]2)c1`, for which the Potency was 7.57 µM (active). As to `Cc1ccc(-n2c(SCC(=O)NCc3ccc4c(c3)OCO4)nnc2-c2cccnc2)c(C)c1`, the Potency result is “inactive”. In the case of `CCCCc1ccc(NC(=S)NCCCN2CCOCC2)cc1`, the Potency entry is “inactive”.

Consider `COc1cc(OC)c(NC(=O)c2cc(S(=O)(=O)N3CCCC3)cn2C)cc1Cl`, for which the Potency entry is “inactive”. Regarding `CC(C)(C)C1CCc2c(sc(NC(=O)c3ccccc3F)c2C(=O)N2CCCCC2)C1` (stereo not given), the Potency entry is “inactive”. In the case of `Cc1ccc(-n2c(C)cc(C(=O)CN3C(=O)C(=O)N(C4CCCC4)C3=O)c2C)cc1`, the Potency result is “inactive”. On to `COc1cc(OC)c(C(=O)Nc2ccc(N(C)C)cc2)cc1OC`, for which the Potency is 10.7 µM (active).

With `CCOc1ccccc1C1CC(c2cccc(NS(C)(=O)=O)c2)=NN1C(=O)c1ccccc1` (stereo not given), the Potency entry is “inactive”. As for `O=C(Nc1nncs1)c1cccc(S(=O)(=O)N2CCCCC2)c1`, the entry is “inactive”; as for `CN1CCN(S(=O)(=O)c2cccc(C(=O)Nc3sccc3C#N)c2)CC1`, “inactive”. For `C/C=N/NC(=O)CCCC(=O)N/N=C/C`, the Potency result was “inactive”.

With `COc1ccc(C(=O)NNC(=S)NC(=O)c2ccccc2)cc1`, the Potency result was “inactive”.

On to `CCOc1ccc(C(=O)NCC(=O)N2CCCCCCC2)cc1OCC`, for which the Potency result was “inactive”. As for `Cc1ccccc1CNC(=O)CSc1nnc(C)c2c(C)n(-c3ccccc3)nc12`, the Potency result was “inactive”. Turning to `O=C(NCC(c1ccc2c(c1)OCO2)N1CCN(c2ccccc2)CC1)C(=O)Nc1ccccc1F` (stereo not given), the Potency entry is “inactive”. As to `Cc1ccccc1-c1cc(C(=O)NCc2cccs2)n(CC2CC(c3cccnc3)=NO2)n1` (stereo not given), the Potency entry was “inactive”. Consider `Cc1cccc(C)c1-n1c(C)cc(/C=C2\C(=O)NN(c3ccccc3)C2=O)c1C`, for which the Potency was 3.38 µM (active). Consider `Cc1nc2sc(C)c(C)n2c(=O)c1S(=O)(=O)NCCc1ccc(Cl)cc1`, for which the Potency entry was “inactive”. Turning to `COc1cc(C2C(C(=O)c3sc(C)nc3C)=C(O)C(=O)N2CCN(C)C)cc(OC)c1OC` (stereo not given), the Potency result is “inactive”. Regarding `Cc1ccc2c(c1)c1ncn(Cc3ccc(F)cc3)c(=O)c1n2C`, the Potency entry is “inactive”.

As for `Cn1c(=O)c2c(SCC(=O)N3CCc4ccccc43)nc(-c3ccc(Cl)cc3)nc2n(C)c1=O`, the Potency entry was “inactive”.

As to `COc1ccc2oc(=O)c(C(=O)N3CCCC3)cc2c1`, the Potency result was “inactive”. `COc1cc(/C=N/Nc2nc3ccccc3s2)ccc1O`: the Potency was 2.39 µM (active).

`COc1cccc(C(=O)Nc2cc3c(cc2Br)OCCCO3)c1`: the Potency is 4.78 µM (active). Consider `CCCc1nc2c(c(=O)c3ccccc3n2C)c(=O)n1C1CCCCCC1`, for which the Potency entry is “inactive”. As to `CCC(=O)NC(=Nc1nc2ccccc2s1)NC(=O)CC`, the Potency is 3.79 µM (active). Consider `Cc1nc(CNS(=O)(=O)c2cccnc2)cs1`, for which the Potency entry is “inactive”. On to `CCC(C)C(N=C1NS(=O)(=O)c2ccccc21)C(=O)N1CCC(C)CC1` (stereo not given), for which the Potency entry is “inactive”. For `Cc1ccc(N=Cc2c(O)n(-c3nccs3)c(=O)c3ccccc23)c(C)c1`, the Potency entry was “inactive”.

As for `COc1cccc(CNC(=O)c2n[nH]c3ccccc23)c1`, the Potency is 26.9 µM (active). `O=C(COC(=O)Cn1[nH]c(=O)c2ccccc2c1=O)Nc1ncc(Cl)cc1Cl`: the Potency entry was “inactive”. Turning to `COc1ccc(CN2CCN(C(=O)c3cc(C4CC4)nn3-c3ccccc3)CC2)cc1F`, the Potency result is “inactive”. Consider `Cc1noc(C)c1/C=N/Nc1ccc2ccccc2n1`, for which the Potency was 1.69 µM (active). The entry for `CCC(C)c1ccc2oc(-c3ccc(NC(=O)c4cc5ccccc5o4)cc3)nc2c1` (stereo not given) is “inactive”. As for `O=C(c1c(F)cccc1F)N1CCN(S(=O)(=O)c2ccc3c(c2)OCCO3)CC1`, the Potency entry is “inactive”. As to `CCc1ccccc1NC(=O)CN(C)C(=O)c1cc(C2CC2)nn1-c1ccccc1`, the Potency result was “inactive”.

On to `CCn1nccc1C(=O)Nc1ccc(Cl)c(Cl)c1`, for which the Potency was 21.3 µM (active). The entry for `O=C(CNC(=O)OCc1ccccc1)NC1CCCCNC1=O` (stereo not given) is “inactive”; for `COc1ccc(-c2cc3nc(C)c(CCC(=O)NC(C)CCc4ccco4)c(C)n3n2)c(OC)c1` (stereo not given) it is “inactive”; for `CC(C)c1csc(CN2CCC(CO)(Cc3ccccc3)CC2)n1` it is 6.75 µM (active). For `CNS(=O)(=O)c1ccc(C(=O)NCC(=O)NCCc2ccc3c(c2)OCCO3)cc1`, the Potency result was “inactive”. With `COc1ccc(NC(=O)CCCc2nnc3n(CCC(C)C)c(=O)c4sccc4n23)c(OC)c1`, the Potency entry is “inactive”.

For `Cc1c(C(=O)NCCCc2ccccc2)cccc1[N+](=O)[O-]`, the Potency entry was “inactive”. On to `Cc1ccc(NC(=O)C(=O)NCC(c2cccnc2)N2CCOCC2)cc1` (stereo not given), for which the Potency entry was “inactive”. On to `CCn1c(CNC(=O)c2ccccc2)nnc1SCC(=O)N1CCN(c2ccccc2)CC1`, for which the Potency entry is “inactive”. As for `COc1ccc(OC)c(/C(C)=N\NC(=O)c2cc3cc(Cl)ccc3n2C)c1`, the entry is “inactive”. The entry for `CCC1CCCCN1C(=S)Nc1ccc(S(=O)(=O)Nc2ncccn2)cc1` (stereo not given) is “inactive”. Turning to `COc1ccc(C(=O)CCc2ccccc2O)c(OC)c1`, the Potency was 12 µM (active).

`CSc1ncc(C(=O)NCc2ccccc2Cl)c(C(F)(F)F)n1`: the Potency result is “inactive”. Take `C=CCNc1scc(-c2ccccc2)[n+]1CC=C`: the Potency result is “inactive”. The entry for `COc1cc(Cl)c(NC(=O)C(NS(=O)(=O)c2cccs2)C(C)C)c(OC)c1` (stereo not given) is “inactive”. As for `CC(=O)NN1C(=O)c2ccccc2NC1c1ccccc1` (stereo not given), the entry is “inactive”. As for `CCCCC/C=C/C1=CC(=O)C[C@H](c2ccc(Cl)cc2)C1`, the entry is “inactive”; as for `COc1ccccc1/C=C/C(=O)NC(=S)N1CCOCC1`, 12 µM (active); as for `CCN(CC)S(=O)(=O)c1ccc2[nH]c(=O)cc(C(=O)N(C)C3CCS(=O)(=O)C3)c2c1` (stereo not given), “inactive”. Turning to `O=C(CN1CCCCCC1)NCCN1C(=O)S/C(=C\c2ccccc2Cl)C1=O`, the Potency entry is “inactive”. On to `COc1ccc(NC(=O)CSc2nc(NS(=O)(=O)c3ccc(C)cc3)cc(=O)[nH]2)cc1`, for which the Potency entry was “inactive”. The entry for `CCOC(=O)c1cccc(NC(=O)C(Cc2ccccc2)NS(=O)(=O)c2cccc3nsnc23)c1` (stereo not given) is “inactive”; for `Cc1ccc(-c2nn(-c3ccccc3)cc2C(=O)NCCCN2CCCC2=O)cc1` it is 21.3 µM (active); for `O=C(CS(=O)(=O)c1cccc2nsnc12)N1CCN(c2cccc(Cl)c2)CC1` it is “inactive”. In the case of `COc1cccc(/C=N/Nc2ncc(C(F)(F)F)cc2Cl)c1O`, the Potency result was “inactive”.

Turning to `c1ccc(-n2nc3ccccc3n2)cc1`, the Potency was 19 µM (active).

For the molecule `CCOC(=O)C1CCCN(Cc2nc(N)nc(Nc3ccc(C)cc3)n2)C1` (stereo not given), the Potency result is “inactive”. With `CSc1ncccc1C(=O)NCc1ccccc1Cl`, the Potency entry was “inactive”. Consider `Cc1cc(C)c([N+](=O)[O-])cc1-c1ccc(/C=N/NC(=O)c2nonc2N)o1`, for which the Potency result is “inactive”. Take `COc1ccc(N2CCN(C(=O)/C(C#N)=C/c3ccccc3)CC2)cc1`: the Potency result was “inactive”.

As for `Cc1csc(NC(=O)NC2(C(F)(F)F)Oc3ccccc3O2)n1`, the Potency entry is “inactive”.

On to `Cc1ccc(C)c(Cn2c(C)c(CNCc3ccc(F)cc3)c(C(=O)O)c2C)c1`, for which the Potency result is “inactive”. For `Cn1c(=O)[nH]c(=O)c2c1[nH]c(=S)n2Cc1ccccc1`, the Potency entry was “inactive”. Take `CCOc1ccccc1CNC(=O)C1CCCN(S(=O)(=O)c2ccc3c(ccn3C)c2)C1` (stereo not given): the Potency result was “inactive”. The figure for `CCOc1ccc2c(c1)C(c1ccc(C)cc1)=NNC(c1ccc(C)cc1)=N2` is 23.9 µM (active); for `Cc1ccc(CNC(=O)COc2ccc3c(c2)CCC3)cc1` it is “inactive”. For the molecule `O=C(Nc1nc2cc3c(cc2s1)OCCO3)c1cccc(S(=O)(=O)N2CCOCC2)c1`, the Potency is 7.57 µM (active). On to `COc1ccc(NS(=O)(=O)c2cc(NC(=O)COc3ccccc3F)ccc2OC)cc1`, for which the Potency result was “inactive”.

On to `Fc1cccc(Cl)c1CSc1ccc(-c2ccco2)nn1`, for which the Potency was 13.5 µM (active). The entry for `COc1cc2ccccc2cc1C(=O)Nc1ccc(NC(=O)c2cccs2)cc1` is “inactive”.

As for `O=C(NCc1ccccn1)c1cc(-c2ccccc2Cl)on1`, the Potency was 10.7 µM (active). In the case of `O=C(COC(=O)CNC(=O)C1CCCCC1)NCc1ccccc1`, the Potency result was “inactive”. The entry for `COc1ccc(Nc2nc(-c3cccnc3)nc3ccccc23)cn1` is “inactive”. Regarding `O=c1ccc2cc(S(=O)(=O)N3CCN(c4ccccc4)CC3)ccc2o1`, the Potency entry is “inactive”. The entry for `COc1ccc(NC(=O)CSC2=Nc3ccccc3C3=NC(CC(=O)NCc4ccccc4OC)C(=O)N23)cc1Cl` (stereo not given) is “inactive”; for `COc1ccc(N=C(C)c2sc3ccccc3c2O)cc1` it is 0.601 µM (active). As for `CC1CCCN(c2cc3c(cc2F)c(=O)c(S(=O)(=O)c2cccc(Cl)c2)cn3Cc2ccccc2)C1` (stereo not given), the Potency entry is “inactive”. Turning to `CCOC(=O)CSc1nnc(CNc2nc(-c3ccccc3)cs2)n1C`, the Potency entry was “inactive”. In the case of `O=c1c2c(nc3n1CCCCC3)sc1c(O)cccc12`, the Potency was 4.26 µM (active). As to `Cc1cc(C)cc(-n2ccnc2SCC(=O)Nc2nc3ccccc3s2)c1`, the Potency entry was “inactive”. In the case of `S=C(Nc1ccc2c(c1)OCO2)N1CCCC1`, the Potency result was “inactive”. As for `COCCn1c(C)cc(C2=NNC(=Nc3ccc(F)cc3)SC2)c1C`, the figure is 3.38 µM (active).
